High-throughput results from PubChem.
Only some compounds are listed: those with a hit (about 0.92% of all), similar ones and a draw of the others.
APEX1 inh: blocks human APE1 abasic DNA cleavage. P27695. recombinant APE1, TAMRA/BHQ-2 abasic DNA cleavage fluorescence. Potency, µM (titrated, usually from 65.8 µM), for the others: at the highest dose activity change, negative = inhibition, usual class: inhibitors. hit rate 0.35% among 350,000. AID 2517;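 further: plate controls were vehicle for no effect and reference inhibitor for full effect; nearly all actives have a fitted effect of over 55% in size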
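Incision of a quenched TAMRA/BHQ-2 THF abasic-site duplex (50 nM) by 0.75 nM APE1, after 15 min compound preincubation, measured as fluorescence increase over three 60 s reads. Values normalized to buffer, DMSO and NSC13755 control wells.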
TDP1 block: blocks human tyrosyl-DNA phosphodiesterase 1. Q9NUW8. recombinant TDP1, AlphaScreen DNA substrate cleavage. Potency, µM (series often up to 130 µM), without a hit: at the highest dose activity change, negative = inhibition, actives largely listed as inhibitors. hit rate 0.28% among 350,000. AID 485290; further: nearly all actives have a fitted effect of over 40% in size
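AlphaScreen read-out: signal falls as enzyme removes the 3' tyrosine-FITC from a 5'-biotinylated DNA oligo (15 nM, 5 min, RT). Enzyme was E. coli-made recombinant Tdp1 at 1 nM, exposed to compound for 15 min beforehand; beads 10 ug/ml, 10 min.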
RECQ1 helicase: blocks DNA unwinding by human RECQ1; P46063; RECQ1 DNA unwinding, red fluorescence kinetic read; Potency, µM (highest dose often 57.3 µM), without a hit: at the top dose activity, negative = inhibition, usual class: inhibitors; hit rate 0.54% among 240,000; AID 2549;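 further: plate controls were vehicle for no effect and no enzyme for full effect; nearly all actives have a fitted effect of over 30% in size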
Target sequence (P46063 whole entry, looked up): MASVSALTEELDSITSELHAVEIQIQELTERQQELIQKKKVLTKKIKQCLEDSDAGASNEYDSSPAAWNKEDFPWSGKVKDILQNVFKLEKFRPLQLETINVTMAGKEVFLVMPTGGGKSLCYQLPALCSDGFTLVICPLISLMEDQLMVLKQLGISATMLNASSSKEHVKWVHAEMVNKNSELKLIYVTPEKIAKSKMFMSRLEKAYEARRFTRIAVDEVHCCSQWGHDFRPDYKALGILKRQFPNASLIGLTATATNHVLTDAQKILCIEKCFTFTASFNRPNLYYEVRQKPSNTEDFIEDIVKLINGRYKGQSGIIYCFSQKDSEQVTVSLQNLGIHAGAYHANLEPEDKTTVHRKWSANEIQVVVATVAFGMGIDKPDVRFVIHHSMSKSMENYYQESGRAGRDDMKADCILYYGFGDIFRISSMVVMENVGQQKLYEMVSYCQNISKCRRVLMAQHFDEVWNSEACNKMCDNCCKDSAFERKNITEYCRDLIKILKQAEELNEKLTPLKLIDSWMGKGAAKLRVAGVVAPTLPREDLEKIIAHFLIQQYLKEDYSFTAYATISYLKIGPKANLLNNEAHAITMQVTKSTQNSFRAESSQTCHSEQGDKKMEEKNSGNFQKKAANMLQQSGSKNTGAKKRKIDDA
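RECQ1T1 50 nM; forked duplex (20 bp + 30-nt ss tails) 200 nM, ATP 2 mM final; pH 8.0, 2 mM MgCl2, 2.5 ug/ml poly(dI-dC); 15 min compound preincubation; discontinuous kinetic read over 2 h at RT.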
BLM inh: inhibitors of human Bloom syndrome helicase BLM | P54132 | recombinant BLM DNA unwinding, fluorescence dequenching | Potency, µM (top dose mostly 56.1 µM), inactives show top-dose activity change, negative = inhibition, actives largely listed as inhibitors | hit rate 0.2% among 350,000 | AID 2528;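 further: plate controls were vehicle for no effect and no enzyme for full effect; nearly all actives have a fitted effect of over 35% in size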
FEN1 inhibitor: blocks human flap endonuclease 1. Recombinant FEN1 flap cleavage, fluorescence, 15 min. Potency, µM (top dose mostly 114 µM), inactives show top-dose activity change, negative = inhibition, most hits filed as inhibitors. hit rate 0.35% among 390,000. AID 588795; further: nearly all actives have a fitted effect of over 65% in size
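Reaction started by adding substrate (50 nM final) to 10 nM enzyme after 15 min room-temperature compound preincubation. Reads at 0 and 15 min, with data normalized and fitted to a four-parameter Hill equation.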
Starred values were filed as active, the others as inactive; i = inactive; u = inconclusive; x = no result given; ! = not active in a repeat; [ ] = remark or other dose. The call rests on the fitted dose curve; in most records, active means well fitted curve in the direction sought with a large enough effect; inconclusive means small, poorly fitted or top-dose-only effect, or another doubt; inactive means no such curve, though single readings can be large; an effect the other way counts as inactive or inconclusive. Unless noted, on the % scale 0 is the no-effect control and ±100 the full control effect; potency means the concentration at half of the fitted maximal effect.

SMILES	APEX1 inh	TDP1 block	RECQ1 helicase	BLM inh	FEN1 inhibitor
Cc1ccccc1-n1sc2cc(F)ccc2c1=O	0.0%	10.3%	-2.5%	0.5%	79.4µM*
O=C1OC2(c3cc(Br)c(O)c(Br)c3Oc3c2cc(Br)c(O)c3Br)c2c(Cl)c(Cl)c(Cl)c(Cl)c21	4.47µM*	21.7%	5.01µM*	x	x
N#Cc1cnn(-c2nc(SCc3ccccc3)nc3sc4c(c23)CCCC4)c1N	-4.7%	2.5%	7.94µM*	-6.6%	-3.2%
NC(=O)c1cccc(-c2noc(-c3ccccc3C(F)(F)F)n2)c1	1.8%	x	x	x	x
Cc1cnc2c(C)ccc(C)c2c1/C=C/c1ccc(N(C)C)cc1	x	x	x	x	0.3%
CC(=O)OCC1=C(C(=O)O)N2C(=O)C(NC(=O)CSc3ccncc3)[C@@H]2SC1 (some centres not stated)	-7.2%	14.1µM*	13.5%	-2.3%	x
O=C1C=C(O)c2cccc3cccc1c23	17.5%	x	x	-3.7%	2µM*
COc1ccc(-c2ccc3c(c2)S(=O)(=O)c2cccc(C(=O)NCCOc4ccccc4Cl)c2C3=O)cc1OC	-21.9%	28.2µM*	x	x	11.9%
O=C(O)c1ccc(Cn2nnc3sc4c(c3c2=O)CCCC4)cc1	-11.7%	50.1µM*	-18.0%	-4.5%	-18.8%
C=CCN1c2ccccc2[C@]23C[C@@H](C(=O)OC)N(S(=O)(=O)CCCC)C2=NC(C(=O)OC)=C(C(=O)OC)[C@H]13	-0.9%[12.4 µM]	12.2%[12.3 µM]	-0.2%[11.5 µM]	-6.9%[12.4 µM]	x
O=C(Nc1ccc(F)c(Cl)c1)c1cc(S(=O)(=O)N2CCCc3ccccc32)ccc1F	x	0.0%	x	-15.2%	-3.5%
Cc1ccc(OCC(=O)Oc2ccc(C)c(C)c2)cc1	-42.2%	50.1µM*	x	-5.5%	-5.1%
Nc1ccc(/C=C2\C=Cc3ccccc32)cc1	x	x	x	x	-22.0%
Nc1ccc(S(=O)(=O)O)cc1	5.9%	14.9%	2.6%	x	x
CCOc1cc(/C=C2\SC(=S)N(Nc3ccccc3)C2=O)ccc1O	u	10.3%	25.1µM*	-22.0%	u
CN(C)c1ccc(C=c2c3cc([N+](=O)[O-])ccc3n3c2cc(-c2ccccc2)[n+]3C)cc1	x	x	x	x	56.2µM*
O=S(=O)(Nc1cccc2ccccc12)c1ccccc1F	40.2%	2.3%	x	-4.1%	4.5%
CCN1C(=O)/C(=C/c2ccc(C)s2)SC1=Nc1ccc(OC)cc1	-8.4%	2.0%	-5.0%	-4.5%	-1.3%
CCCCCC#CCC#CCC#CCC#CCCCC(=O)O	2µM*!	-3.7%	1.12µM*!	12.6µM*!	x
CN(C)c1ccc(/C=C/c2ccnc3ccc([N+](=O)[O-])cc23)cc1	x	x	x	x	13.2%
O=C(O)C1C2C=CC3(O2)C1C(=O)N1c2ccccc2C2OCCC2C13 (configuration not stated)	u	39.8µM*	-0.2%	-5.5%	-1.8%
O=C(NN=C1CCCC1)c1cc(O)cc(O)c1	10.6µM*	17.8µM*	x	-7.3%	-25.6%
O=C(CSCCSCC(=O)c1ccco1)c1ccco1	u	u	35.5µM*	-13.4%	x
COc1cc(OC)c(/C=C/c2nc3ccccc3o2)c(OC)c1	x	x	x	x	-22.1%
N#C/C(=C\c1ccc(O)c(O)c1)C(=O)NCCCc1ccccc1	4.6%	10.8%	15.8µM*	u	0.5%
SMILES	APEX1 inh	TDP1 block	RECQ1 helicase	BLM inh	FEN1 inhibitor
O=c1c2ccccc2[nH]c2ccc(O)cc12	u	39.8µM*	x	-13.8%	u
CN(C(=O)COc1ccc2ccc(=O)oc2c1)C1CCS(=O)(=O)C1 (configuration not stated)	69.7%	5.7%	x	1.2%	2.4%
Cc1ccccc1-c1nc(NCCN2CCOCC2)c2ccccc2n1	4.4%	7.94µM*	-4.1%	-1.5%	x
Cc1ccc(NC(=O)CN(C)S(=O)(=O)c2cnc[nH]2)c(C)c1	55.9%	5.0%	x	-1.4%	15.2%
COc1ccc(-c2cn3nc(N4CCCC(C(=O)Nc5cc(C)ccc5C)C4)sc3n2)cc1 (configuration not stated)	x	-1.2%	x	-6.6%	-10.6%
Clc1ccc2nc[nH]c2c1	x	x	x	x	17.9%
CN(C)[C@@H]1C(=O)C(C(=O)NCN2CCCC2)=C(O)[C@@]2(O)C(=O)C3=C(O)c4c(O)cccc4[C@@](C)(O)C3CC12 (some centres not stated)	2.51µM*	0.708µM*	3.16µM*	14.1µM*	x
C=CCOC(=O)C(C(C)=O)C(NC(=O)OC)c1cccc(F)c1 (configuration not stated)	16.3%[12.4 µM]	-0.5%[21 µM]	4.0%[11.5 µM]	-13.6%[12.4 µM]	x
CC(C)[C@H](NC(=O)CNC(=O)OC(C)(C)C)C(=O)N[C@H](C=O)C(C)C	0.8%	7.3%	4.5%	x	x
Cc1cccc(C(=O)Nc2ccc(N3CCC(CCN4CCOCC4)CC3)c(C(=O)O)c2)c1	48.2%	25.1µM*	x	1.8%	-12.0%
CC(=O)Nc1ccc(SC[C@H](Cc2ccccc2)N2CC[C@@H](N)CCC2=O)cc1	x	x	x	x	16.7%
CCOC(=O)c1ccc2c(c1)C1C=CCC1C(C(=O)O)N2 (configuration not stated)	u	0.0%	8.91µM*	28.2µM*	x
CCC1(O)CC2CN(CCc3c([nH]c4ccccc34)[C@@](C(=O)OC)(c3cc4c(cc3OC)N(C)C3[C@]45CCN4CC=C[C@@](CC)([C@@H](OC(C)=O)[C@]3(O)C(=O)OC)[C@H]45)C2)C1 (some centres not stated)	-1.4%	15.1%[56.1 µM]	14.1µM*	x	x
COC(=O)C(C(C)C)N1CC(=O)c2ccccc2S1(=O)=O (configuration not stated)	0.8%	13.8%	i	4.1%	12.8%
CC(CN1CCCCC1)OC(=O)COc1ccc(Cl)cc1 (configuration not stated)	-7.1%	x	x	3.0%	11.6%
Cc1cc(C)cc(-n2cccc2/C=C2/C(=N)N3C(=NC2=O)SN=C3S(C)(=O)=O)c1	u	5.7%	31.6µM*	31.6µM*	-6.0%
C=CCc1cc(/C=C/c2nc(O)c([N+](=O)[O-])c(=O)[nH]2)cc(OC)c1O	u	u	u	-6.4%	44.7µM*
CCCC(=O)c1cc(O)c(O)cc1O	0.891µM*	u	1.12µM*	x	x
COC(=O)C1=C(C)N(c2ccc(C(=O)OC)cc2)C(=O)C1	-3.4%	5.5%	-0.4%	-9.1%	6.8%
COc1cc2c(NC3CCN(C)CC3)nc(N3CCCN(C)CC3)nc2cc1OCCCCN(C)C	x	x	x	x	28.2µM*
CCOC(=O)C1=C(O)c2ccccc2C(=O)/C1=C\c1ccc(C)cc1	-3.5%	5.5%	i	-15.6%	50.1µM*
CCCC1=Nc2cc(C(=O)NCCc3ccccc3)ccc2Sc2ccc(C)cc21	x	0.0%	x	-7.2%	79.4µM*
CN1CCN(c2nc3c(=O)[nH]c(N)nc3n2C2OC(CO)C(O)C2O)CC1 (configuration not stated)	x	0.7%	x	x	15.2%
C[n+]1c(/C=C/c2ccc3c(c2)OCO3)ccc2ccccc21	4.5%	3.7%	11.5%	1.0%	0.5%
Nn1c(SCC(=O)NCC2CCCO2)nnc1-c1ccc(OC(F)F)cc1 (configuration not stated)	1.9%	89.1µM*	x	x	4.0%
O=C(NCCc1ccc(Cl)cc1)c1ccc(Cn2c(=O)[nH]c3ccccc3c2=O)cc1	0.4%	28.2µM*	x	-29.1%	-6.7%
